Data taken from PubChem BioAssay (Tox21).
A number with no mark means an inactive call. Inconclusive results are not listed. A call without a number means that no potency is given here. Active and inactive are the calls of the source. Unless noted, calls follow the shape of the full dose curve.

Columns and labels:
[1] = Nuclear factor erythroid 2-related factor 2/antioxidant responsive element (Nrf2/ARE) small molecule agonists: qHTS cell viability counter screen in human keratinocytes (AID 1919968; active = well fitted curve in the direction sought with a large enough effect in the repeat runs; an effect the other way counts as inactive or inconclusive; also: nearly all actives have a fitted effect of over 55% in size)
Procedure, shortened: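 Fluorescence read-out from CellTiter-Fluor after 1 h at 37 C. Wells held HaCaT-derived ARE-luciferase reporter cells (1,500/well) treated 23 h with DMSO-dissolved compounds. Run in the same wells as the luciferase agonist read.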

[2] = Nuclear factor erythroid 2-related factor 2/antioxidant responsive element (Nrf2/ARE) small molecule agonists: luciferase reporter gene qHTS assay in human keratinocytes (AID 1919969); also: nearly all actives have a fitted effect of over 35% in size
[3] = target: Gonadotropin-releasing hormone receptor (Homo sapiens) (UniProt P30968); assay: Human gonadotropin-releasing hormone receptor (GnRHR) small molecule agonists, calcium flux assay in GnRHR-HEK293 cells (AID 1920063); also: nearly all actives have a fitted effect of over 35% in size
Procedure, shortened: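 Calcium-dye fluorescence, Ex/Em=480/540, recorded every 1 sec over 3 min after compound addition to GnRHR-HEK293 cells. Cells had been seeded 18 hours earlier and dye-loaded for 1 hour at 37 C. Fifteen concentrations, triplicates.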

[4] = target: KiSS-1 receptor (Homo sapiens) (UniProt Q969F8); assay: Human kisspeptin (KISS1R) small molecule agonists, calcium flux assay in KISS1R-HEK293 cells (AID 1920064; active = well fitted curve in the direction sought with a large enough effect in the repeat runs; an effect the other way counts as inactive or inconclusive)
Procedure, shortened: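 Calcium flux read-out: kinetic fluorescence at Ex/Em=480/540, 1 s intervals over 3 min, after pin-tool compound addition to dye-loaded KISS1R-HEK293 cells. Fifteen concentrations, triplicates.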

[5] = G protein-coupled receptor (GPCR) small molecule agonists, calcium flux assay: HEK293 wild type cell line counter screen (AID 1920065)
Procedure, shortened: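 Agonist mode; 18 h seeding at 37 C, 1 h dye load at 37 C; compounds pinned from DMSO, ATP as positive control; kinetic fluorescence 480/540 nm, 3 min, 1 s reads; 15 concentrations, triplicate.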

[6] = p53 small molecule agonists, cell-based qHTS assay with human liver microsomes (AID 1963577);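 also: p53 response element beta-lactamase reporter cells with liver microsomes plus NADPH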
Procedure, shortened: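 HLM-supplemented p53RE-bla reporter assay: 16 h compound exposure at 37 C, microsomes and NADPH each 0.5 mg/mL final, read by fluorescence intensity.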

[7] = p53 small molecule agonists, cell-based qHTS assay with rat liver microsomes (AID 1963578)
Procedure, shortened: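 Quantitative HTS of the Tox21 10K library: p53RE-bla cells, rat liver microsomes plus NADPH at 0.5 mg/mL final each, 16 h at 37 C, beta-lactamase fluorescence detection.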

[8] = p53 small molecule agonists, cell-based qHTS assay with rat liver microsomes: qHTS cell viability counter screen (AID 1963580); also: nearly all actives have a fitted effect of over 45% in size
Procedure, shortened: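 Cytotoxicity counter screen: intracellular ATP measured by CellTiter-Glo luminescence in the same wells as the beta-lactamase reporter read, on HCT-116 p53RE-bla cells exposed 16 h at 37 C to compounds with rat liver microsomes and NADPH, each 0.5 mg/mL final.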

[9] = p53 small molecule agonists, cell-based qHTS assay: qHTS cell viability counter screen (AID 1963581); also: nearly all actives have a fitted effect of over 45% in size
Procedure, shortened: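 Cytotoxicity read-out: ATP-based luminescence (CellTiter-Glo, 30 min RT) measured in the same wells as the p53 reporter assay, HCT-116 p53RE-bla cells, 16 h compound exposure at 37 C.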

[10] = p53 small molecule agonists, cell-based qHTS assay (AID 1963582; active = well fitted activation curve with a large enough effect in the signal ratio in the repeat runs, not every such curve was filed as active; the % refers to the signal ratio)
Procedure, shortened: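 Fluorescence intensity read-out of a beta-lactamase reporter under a p53 response element. Cells were exposed to DMSO-dissolved compounds for 16 h at 37 C, then developed with FRET substrate for 2 h at RT.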

[11] = target: 5-hydroxytryptamine receptor 2A (Homo sapiens) (UniProt P28223); assay: 5-hydroxytryptamine receptor 2A (HTR2A) small molecule antagonists, cell-based qHTS assay (AID 1963586); also: nearly all actives have a fitted effect of over 45% in size; also: potency is read from the fitted curve at half-maximal effect
Procedure, shortened: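 CHO cells stably expressing human HTR2A were plated for 18 h at 37 C, then loaded with calcium dye for 1 h. Compounds were preincubated 5 min at room temperature before DOI (4 nM solution) was added. Kinetic fluorescence was read for 3 min.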

[12] = target: 5-hydroxytryptamine receptor 2A (Homo sapiens) (UniProt P28223); assay: 5-hydroxytryptamine receptor 2A (HTR2A) small molecule agonists, cell-based qHTS assay (AID 1963587); also: nearly all actives have a fitted effect of over 30% in size; also: potency is read from the fitted curve at half-maximal effect
Procedure, shortened: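 CHO cells stably expressing human HTR2A, plated 18 h, loaded with calcium dye 1 h at 37 C. Agonist mode: compounds added and intracellular calcium fluorescence recorded kinetically for 2 min at 1 sec intervals.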

[13] = target: Muscarinic acetylcholine receptor M1 (Homo sapiens) (UniProt P11229); assay: Cholinergic receptor muscarinic 1 (CHRM1) small molecule antagonists, cell-based qHTS assay (AID 1963588); also: nearly all actives have a fitted effect of over 40% in size
Procedure, shortened: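 Compounds were tested at 15 concentrations in three independent runs. Dye-loaded CHRM1-CHO cells were exposed 5 min at room temperature before stimulation by acetylcholine added at 50nM. Intracellular calcium was read kinetically on FDSS for 3 min.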

[14] = target: Muscarinic acetylcholine receptor M1 (Homo sapiens) (UniProt P11229); assay: Cholinergic receptor muscarinic 1 (CHRM1) small molecule agonists, cell-based qHTS assay (AID 1963589); also: nearly all actives have a fitted effect of over 35% in size
Procedure, shortened: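 Calcium flux read-out: kinetic fluorescence at 1 sec intervals after pin-tool compound addition to dye-loaded CHRM1-CHO cells (human M1). Agonist mode; 15 concentrations tested in triplicate independent runs.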

[15] = target: Beta-2 adrenergic receptor (Homo sapiens) (UniProt P07550); assay: Adrenergic beta2 receptor (ADRB2) small molecule antagonists, cell-based qHTS assay (AID 1963592); also: series mostly up to about 92 µM; nearly all actives have a fitted effect of over 50% in size
Procedure, shortened: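 Assay format: CHO-ADRB2 cells, 18-20hr seeding at 37C/5% CO2, then compound plus 1nM isoproterenol agonist mix for 0.5hr RT. Homogeneous time-resolved fluorescence cAMP detection after 1hr, expressed as 665/615 nm ratio.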

[16] = target: D(2) dopamine receptor (Homo sapiens) (UniProt P14416); assay: Dopamine D2 receptor (DRD2) small molecule agonists, cell-based qHTS assay (AID 1963594); also: nearly all actives have a fitted effect of over 35% in size
Procedure, shortened: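 HEK293 cells stably expressing human DRD2, pre-treated with PDE inhibitor Ro20-1724 (0.1 mM final) and compound 10 min at room temperature, then stimulated with NKH477 (200nM […]) for 30 min. cAMP read by HTRF (665/620 nm).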

[17] = target: D(2) dopamine receptor (Homo sapiens) (UniProt P14416); assay: Dopamine D2 receptor (DRD2) small molecule antagonists, cell-based qHTS assay (AID 1963595; active = well fitted inhibition curve with a large enough effect in the signal ratio in the repeat runs, with a control signal flat; the % refers to the signal ratio)
Procedure, shortened: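 HTRF cAMP read-out at 665 and 620 nm emission (340 nm excitation). Antagonist mode: compounds were tested against 12 nM quinpirole in DRD2-HEK293 cells, with 200 nM NKH477 raising cAMP and 0.1 mM Ro20-1724 blocking its breakdown.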

[18] = cAMP Responsive Elements (CRE) small molecule antagonists, cell-based qHTS assay (AID 1963591; active = well fitted inhibition curve with a large enough effect in the signal ratio in the repeat runs, not every such curve was filed as active; the % refers to the signal ratio)
Procedure, shortened: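 HEK293T CRE-bla; 18 h preincubation; compound pin-transfer; NKH477 0.25 uM final, 3 h, 37 C; LiveBLAzer FRET substrate 2 h RT.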

[19] = cAMP Responsive Elements (CRE) small molecule agonists, cell-based qHTS assay (AID 1963590)
Procedure, shortened: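 Beta-lactamase reporter readout: LiveBLAzer B/G FRET substrate, 2 h at room temperature, added after 3 h compound treatment of CRE-bla HEK 293T cells at 37 C/5% CO2.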

[20] = target: Beta-2 adrenergic receptor (Homo sapiens) (UniProt P07550); assay: Adrenergic beta2 receptor (ADRB2) small molecule agonists, cell-based qHTS assay (AID 1963593);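 also: CHO cells stably overexpressing human ADRB2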
Procedure, shortened: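 CHO cells stably over-expressing ADRB2 were plated overnight at 37C, then dosed with compounds plus a stimulation mix containing 100uM IBMX and 25uM Ro-20-1724 for 0.5hr at room temperature. cAMP was measured by HTRF competition, 1hr.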

Sequence of Gonadotropin-releasing hormone receptor (Homo sapiens) (P30968 whole entry, looked up): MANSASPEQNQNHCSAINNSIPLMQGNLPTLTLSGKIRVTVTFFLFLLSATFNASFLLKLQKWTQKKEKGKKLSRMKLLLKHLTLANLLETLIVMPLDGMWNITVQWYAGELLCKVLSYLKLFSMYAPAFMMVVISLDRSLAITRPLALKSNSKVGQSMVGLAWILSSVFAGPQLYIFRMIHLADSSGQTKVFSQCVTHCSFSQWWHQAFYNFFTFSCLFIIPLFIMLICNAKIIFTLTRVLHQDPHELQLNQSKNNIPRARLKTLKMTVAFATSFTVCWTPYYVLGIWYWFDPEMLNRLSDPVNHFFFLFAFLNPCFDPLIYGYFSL
Sequence of D(2) dopamine receptor (Homo sapiens) (P14416 whole entry, looked up): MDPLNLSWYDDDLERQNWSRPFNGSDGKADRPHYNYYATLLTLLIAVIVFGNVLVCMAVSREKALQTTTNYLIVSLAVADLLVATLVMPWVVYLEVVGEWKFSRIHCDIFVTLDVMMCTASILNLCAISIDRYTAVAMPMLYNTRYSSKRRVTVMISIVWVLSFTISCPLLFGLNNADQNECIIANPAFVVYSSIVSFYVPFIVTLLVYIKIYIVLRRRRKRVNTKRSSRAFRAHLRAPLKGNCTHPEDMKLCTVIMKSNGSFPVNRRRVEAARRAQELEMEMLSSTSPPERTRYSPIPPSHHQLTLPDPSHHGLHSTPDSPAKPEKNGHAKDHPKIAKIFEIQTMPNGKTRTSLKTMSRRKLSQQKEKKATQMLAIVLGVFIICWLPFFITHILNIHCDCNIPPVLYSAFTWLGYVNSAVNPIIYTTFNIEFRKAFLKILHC
Sequence of 5-hydroxytryptamine receptor 2A (Homo sapiens) (P28223 whole entry, looked up): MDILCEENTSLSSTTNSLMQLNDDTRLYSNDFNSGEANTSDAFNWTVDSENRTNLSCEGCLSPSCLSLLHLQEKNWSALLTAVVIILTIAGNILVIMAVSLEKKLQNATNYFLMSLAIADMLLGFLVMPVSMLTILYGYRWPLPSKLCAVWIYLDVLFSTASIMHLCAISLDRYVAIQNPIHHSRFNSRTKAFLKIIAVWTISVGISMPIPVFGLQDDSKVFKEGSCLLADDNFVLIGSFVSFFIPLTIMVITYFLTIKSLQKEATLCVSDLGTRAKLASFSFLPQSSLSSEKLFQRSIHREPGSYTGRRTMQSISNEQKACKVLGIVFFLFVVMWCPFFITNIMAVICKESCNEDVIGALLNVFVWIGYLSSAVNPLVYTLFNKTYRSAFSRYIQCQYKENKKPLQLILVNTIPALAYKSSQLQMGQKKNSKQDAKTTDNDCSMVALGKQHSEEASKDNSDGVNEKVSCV
Sequence of Muscarinic acetylcholine receptor M1 (Homo sapiens) (P11229 whole entry, looked up): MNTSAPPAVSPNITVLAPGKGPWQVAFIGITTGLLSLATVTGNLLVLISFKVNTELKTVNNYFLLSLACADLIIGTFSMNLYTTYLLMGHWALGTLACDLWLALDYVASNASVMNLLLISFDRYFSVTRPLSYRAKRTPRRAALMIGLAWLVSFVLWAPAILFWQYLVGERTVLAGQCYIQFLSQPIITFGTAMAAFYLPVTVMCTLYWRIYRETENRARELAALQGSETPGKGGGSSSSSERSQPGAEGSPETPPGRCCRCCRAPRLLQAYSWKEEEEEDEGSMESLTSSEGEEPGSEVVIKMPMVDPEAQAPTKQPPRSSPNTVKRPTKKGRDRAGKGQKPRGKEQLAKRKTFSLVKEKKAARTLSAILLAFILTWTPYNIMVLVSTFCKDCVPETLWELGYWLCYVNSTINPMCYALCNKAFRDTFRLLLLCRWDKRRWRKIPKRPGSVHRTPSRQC
Sequence of Beta-2 adrenergic receptor (Homo sapiens) (P07550 whole entry, looked up): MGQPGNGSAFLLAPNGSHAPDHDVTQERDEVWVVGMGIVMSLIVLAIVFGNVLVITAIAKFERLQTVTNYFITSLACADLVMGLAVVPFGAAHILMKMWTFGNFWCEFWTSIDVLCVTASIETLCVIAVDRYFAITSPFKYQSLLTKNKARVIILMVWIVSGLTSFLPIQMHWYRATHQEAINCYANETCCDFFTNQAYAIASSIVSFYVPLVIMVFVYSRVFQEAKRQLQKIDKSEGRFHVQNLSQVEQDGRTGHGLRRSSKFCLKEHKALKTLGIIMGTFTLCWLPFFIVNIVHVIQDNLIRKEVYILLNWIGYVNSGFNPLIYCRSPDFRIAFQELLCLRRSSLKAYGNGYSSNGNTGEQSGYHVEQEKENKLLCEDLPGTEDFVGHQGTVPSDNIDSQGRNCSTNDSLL
Sequence of KiSS-1 receptor (Homo sapiens) (Q969F8 whole entry, looked up): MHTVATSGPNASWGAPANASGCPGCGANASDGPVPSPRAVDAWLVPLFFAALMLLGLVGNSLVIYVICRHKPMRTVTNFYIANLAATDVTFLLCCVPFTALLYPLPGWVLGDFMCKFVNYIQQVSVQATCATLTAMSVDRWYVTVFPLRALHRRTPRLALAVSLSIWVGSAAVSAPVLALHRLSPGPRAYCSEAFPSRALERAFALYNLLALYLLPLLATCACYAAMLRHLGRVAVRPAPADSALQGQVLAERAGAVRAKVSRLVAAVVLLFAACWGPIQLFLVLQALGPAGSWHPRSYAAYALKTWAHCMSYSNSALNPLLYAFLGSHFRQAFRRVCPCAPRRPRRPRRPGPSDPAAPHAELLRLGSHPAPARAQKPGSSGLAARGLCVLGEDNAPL

Compound	Potency [1]	Potency [2]	Potency [3]	outcome [4]	outcome [5]	Potency [6]	Potency [7]	Potency [8]	Potency [9]	Potency [10]	Potency [11]	Potency [12]	Potency [13]	Potency [14]	Potency [15]	Potency [16]	Potency [17]	Potency [18]	Potency [19]	Potency [20]
NC1CCN(c2cccc(Cl)n2)CC1	inactive	inactive	inactive	inactive	inactive	inactive	inactive	inactive	inactive	inactive	410 nM (active)	268 nM (active)	inactive	inactive	inactive	inactive	inactive	–	–	–
CCCCN(CCCC)CCCOC(=O)c1ccc(N)cc1	inactive	inactive	inactive	inactive	inactive	inactive	inactive	inactive	inactive	inactive	–	3380 nM (active)	inactive	inactive	–	inactive	inactive	inactive	–	–
C[C@H](CN1CCCC1)C(=O)c1ccc(C(F)(F)F)cc1	inactive	inactive	inactive	inactive	inactive	inactive	inactive	inactive	inactive	inactive	inactive	inactive	–	–	inactive	inactive	inactive	–	inactive	inactive
CC(=O)Nc1ccc(S(N)(=O)=O)cc1	inactive	inactive	inactive	inactive	inactive	inactive	inactive	inactive	inactive	inactive	inactive	inactive	inactive	–	inactive	–	inactive	inactive	–	–
CC(C(=O)O)c1ccc(CC2CCCC2=O)cc1 (stereo not given)	inactive	inactive	inactive	inactive	inactive	inactive	inactive	inactive	inactive	inactive	–	–	–	–	inactive	inactive	inactive	inactive	inactive	–
CCCN(CCC)C(=O)C(CCC(=O)O)NC(=O)c1ccccc1 (stereo not given)	inactive	inactive	inactive	inactive	inactive	inactive	inactive	inactive	inactive	inactive	–	–	–	–	inactive	–	inactive	inactive	inactive	inactive
CC(C)CCCCCCc1ccc(OCCOCCO)cc1	inactive	inactive	inactive	inactive	inactive	inactive	inactive	inactive	inactive	inactive	inactive	inactive	inactive	–	inactive	inactive	–	inactive	inactive	inactive
O=[N+]([O-])c1ccc(F)c(Cl)c1	inactive	inactive	inactive	inactive	inactive	inactive	inactive	inactive	inactive	inactive	–	inactive	inactive	inactive	–	inactive	–	inactive	inactive	–
